Reference: PubChem BioAssay (NCATS)
Inconclusive results are not listed. Active and inactive are the calls of the source. Unless noted, the call rests on the fitted dose curve; in most records, active means well fitted curve in the direction sought with a large enough effect; inconclusive means small, poorly fitted or top-dose-only effect, or another doubt; inactive means no such curve, though single readings can be large; an effect the other way counts as inactive or inconclusive.

What was measured:
[1] = molecular target: Lysosomal acid glucosylceramidase (Homo sapiens) (UniProt P04062); test: Glucocerebrosidase-p2 (AID 348; in the data active means potency below about 10 µM; further: potency means the concentration at half of the fitted maximal effect); conditions: purified GBA, blue fluorogenic substrate, 40 min
Outline: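 Normal human glucocerebrosidase (0.2 nM) with blue fluorogenic substrate (80 uM final) in citrate/phosphate pH 5.9 with 10mM sodium taurocholate, 0.01% tween-20; 40 min RT, NaOH/glycine stop; fluorescence Ex 365/Em 440; AC50 from a titration from 0.6 nM upwards.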

[2] = molecular target: Cytochrome P450 1A2 (Homo sapiens) (UniProt P05177); test: p450-cyp1a2 (AID 410; calls by dose curve; further: potency means the concentration at half of the fitted maximal effect); conditions: recombinant CYP1A2, luciferin-ME demethylation, luminescence; series mostly up to 57 µM
Outline: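 20nM CYP1A2, 100uM Luciferin-ME (=Km), 100mM KPO4; cpd 10 min RT; +NADPH regen, 60 min RT; stop/detect 20 min; luminescence. Normalized to furafylline 57 uM = full inhibition.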

[3] = Stat Signaling Pathway (AID 446; active means well fitted curve in either direction with a large enough effect, not every such curve was filed as active;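 further: ME-180 cervical cancer cells given 40 pM IL-6 alongside compound; SIE-controlled beta-lactamase reporter measured as 460/530 nm FRET emission ratio; on the % scale 0 is the no-effect control and ±100 the full control effect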); conditions: ME-180 SIE beta-lactamase reporter, IL-6 stimulated, 5 h; at 7.69 µM (top of the series) unless noted
Outline: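 Emission at 460 and 530 nm (excitation 405 nm) reports SIE-controlled beta-lactamase in ME-180 cells. Cells received compound with 40 pM IL-6 for 5 hrs at 37 C; data scaled between 300 pM IL-6 and 125 nM JAK-inhibitor controls.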

[4] = molecular target: Glucocorticoid receptor (Homo sapiens) (UniProt P04150); test: GR-GFP Redistribution (AID 450;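 active means compounds whose dose series gives a full or clear partial fitted curve of increased nuclear translocation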; further: potency means the concentration at half of the fitted maximal effect); conditions: U2OS GR-GFP nuclear translocation, laser cytometry, 2 h
[5] = molecular target: Glucocorticoid receptor (Homo sapiens) (UniProt P04150); test: GR-EFC Redistribution (AID 451; calls by dose curve; further: potency means the concentration at half of the fitted maximal effect); conditions: CHO-K1 GR-EFC translocation, beta-gal luminescence, 2 h
Outline: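 CHO-K1 cells stably expressing nuclear-localized β-gal enzyme acceptor and GR fused C-terminally to the enzyme donor fragment; ligand-driven nuclear translocation restores β-gal by complementation. Compounds titrated up to 46 uM final, 2 h at 37 °C; luminescence read.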

[6] = molecular target: Mitogen-activated protein kinase 10 (Mus musculus) (UniProt Q61831); test: JNK3 AlphaScreen Assay (AID 530; active means well fitted curve in either direction with a large enough effect, not every such curve was filed as active;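 further: kinase came from lysate of stimulated human HepG2 cells; signal reports phosphorylation of biotinylated GST-cJun 1-79 at Ser73 with 10 µM ATP; on the % scale 0 is the no-effect control and ±100 the full control effect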); conditions: JNK3 lysate, c-Jun phosphorylation; series mostly up to 57.1 µM
Outline: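 Biotinylated GST-cJun(1-79) served as substrate for JNK3 in HepG2 lysates stimulated with IL-1beta and TNF-alpha. ATP was 10 uM final, pH 7.6. Ser73 phosphorylation was quantified by AlphaScreen (680 nm excitation).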

[7] = molecular target: 3',5'-cyclic-AMP phosphodiesterase 4B (Homo sapiens) (UniProt Q07343); test: qHTS Assay for Inhibitors of PDE-IV (AID 607; active means well fitted activation curve with a large enough effect in the main read-out, with a control signal flat, not every such curve was filed as active; further: % of control where 0% means no effect); conditions: HEK293 ACTOne CNG channel cells, membrane potential fluorescence; series mostly up to 22.9 µM
Outline: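 The readout is membrane depolarisation from a cAMP-sensing CNG channel, detected with a potential dye at ex 535/em 590. Cells were HEK293-derived (endogenous PDE-IV) at 1000 cells/well, titrated up to 22.9 uM final.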

[8] = molecular target: Cytochrome P450 3A4 (Homo sapiens) (UniProt P08684); test: qHTS Assay for Inhibitors and Substrates of Cytochrome P450 3A4 (AID 884); conditions: recombinant CYP3A4, Luciferin-PPXE luminescence; series mostly up to 57.1 µM; further: potency means the concentration at half of the fitted maximal effect; nearly all actives have a fitted effect of over 50% in size
Outline: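 Luminescent readout of luciferin produced by CYP3A4 (20 nM) dealkylation of Luciferin-PPXE, 25 uM (its KM). NADPH-driven reaction ran 60 min at RT after 10 min compound preincubation; data scaled to 57 uM ketoconazole as 100% inhibition.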

[9] = molecular target: Cytochrome P450 3A4 (Homo sapiens) (UniProt P08684); test: qHTS Assay for Activators of Cytochrome P450 3A4 (AID 885); conditions: recombinant CYP3A4, Luciferin-PPXE luminescence, 60 min; series mostly up to 57.1 µM; further: nearly all actives have a fitted effect of over 65% in size
Outline: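 Activators are scored by enhanced luminescence from CYP3A4 conversion of luciferin-PPXE (25uM, equal to KM) to luciferin, after 60 min at RT with an NADPH-regenerating system.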

[10] = molecular target: Cytochrome P450 2D6 (Homo sapiens) (UniProt P10635); test: qHTS Assay for Inhibitors and Substrates of Cytochrome P450 2D6 (AID 891); conditions: recombinant CYP2D6, luciferin-ME EGE luminescence; series mostly up to 57.1 µM; further: potency means the concentration at half of the fitted maximal effect; nearly all actives have a fitted effect of over 60% in size
Outline: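 Luminescent read-out of luciferin formed by 5 nM human CYP2D6 demethylating 30 uM Luciferin-ME EGE (Km level) over 60 min at room temperature after NADPH regeneration addition. Data normalized to full inhibition by 1.43 uM quinidine.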

[11] = molecular target: Cytochrome P450 2C19 (Homo sapiens) (UniProt P33261); test: qHTS Assay for Inhibitors and Substrates of Cytochrome P450 2C19 (AID 899); conditions: recombinant CYP2C19, luciferin-H EGE luminescence; series mostly up to 57.1 µM; further: potency means the concentration at half of the fitted maximal effect; nearly all actives have a fitted effect of over 60% in size
Outline: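 NADPH-dependent conversion of Luciferin-H EGE (10uM, at KM) by 5nM enzyme in 50mM KPO4, 60 min at 37C following 10 min compound preincubation. Stopped with luciferin detection buffer; luminescence read after 20 min.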

[12] = molecular target: Dual specificity protein kinase CLK4 (Homo sapiens) (UniProt Q9HAZ1); test: qHTS Assay for Inhibitors of CDC-like Kinase 4 (Kinase-Glo Assay) (AID 1770); conditions: recombinant Clk4, Kinase-Glo ATP depletion luminescence; series mostly up to 66.7 µM; further: nearly all actives have a fitted effect of over 65% in size; further: potency means the concentration at half of the fitted maximal effect
Outline: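 Luminescent ATP-depletion read-out (Kinase-Glo) after 4.5 h room-temperature reaction of Clk4 (25 nM final) with RS peptide (100 uM) and ATP (1 uM), pH 7.5 Tris buffer with MgCl2 and DTT.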

[13] = molecular target: Dual specificity protein kinase CLK4 (Homo sapiens) (UniProt Q9HAZ1); test: qHTS Assay for Inhibitors of CDC-like Kinase 4 (ADP-Glo Assay) (AID 1771); conditions: recombinant CLK4, ADP-Glo luminescence; series mostly up to 80 µM; further: nearly all actives have a fitted effect of over 70% in size; further: potency means the concentration at half of the fitted maximal effect
Outline: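 25 nM Clk4, 100 uM RS peptide, 1 uM ATP (final); 2 mM MgCl2, 0.5 mM EGTA, 2.5 mM DTT, 0.01% Triton X-100; 1 hr RT. ADP-Glo readout: ATP depletion 45 min, conversion/luciferase 30 min, luminescence.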

[14] = molecular target: Ubiquitin carboxyl-terminal hydrolase 1 (Homo sapiens) (UniProt O94782); test: Inhibitors of USP1/UAF1: Pilot qHTS (AID 504865); conditions: purified USP1/UAF1, Ub-rhodamine cleavage fluorescence; series mostly up to 54.9 µM;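 further: rhodamine fluorescence freed from ubiquitin-rhodamine substrate followed over time; top concentration of the series differs between compounds; on the % scale 0 is the no-effect control and ±100 the full control effect; nearly all actives have a fitted effect of over 35% in size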
Outline: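 Deubiquitinase activity followed as kinetic rhodamine fluorescence release from 150 nM Ub-Rho. 1 nM USP1/UAF1 with compound, after 15 min room-temperature preincubation, in HEPES pH 7.8 buffer containing TCEP, EDTA, BSA and Tween-20.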

[15] = Primary qHTS for small molecule stabilizers of the endoplasmic reticulum resident proteome: Secreted ER Calcium Modulated Protein (SERCaMP) assay (AID 1508630); conditions: SH-SY5Y GLuc-SERCaMP (Gaussia luciferase released on ER calcium loss) secretion, thapsigargin, luminescence; series mostly up to 38.4 µM; further: on the % scale 0 is the no-effect control and ±100 the full control effect
Outline: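 The SH-SY5Y reporter protocol was run at 3 concentrations up to 38.3 uM (primary) or 11 concentrations (follow-up): 16 h compound, 100 nM thapsigargin for 4 h, then extracellular luciferase luminescence.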

[16] = AP1 Signaling Pathway (AID 357; active means well fitted curve in either direction with a large enough effect, not every such curve was filed as active; further: on the % scale 0 is the no-effect control and ±100 the full control effect); conditions: ME-180 AP-1-bla reporter, EGF-induced, beta-lactamase ratio, 5 h; at 7.69 µM (top of the series) unless noted
Outline: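 ME-180 cells with beta-lactamase reporter under AP-1 response element, stimulated with EC50 EGF; compounds tested in titration series, 5 h at 37 °C. CCF4 substrate added 2.5 h at room temperature; 460/530 nm emission ratio gave %activity and AC50.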

[17] = NFAT Signaling Pathway (AID 444; active means well fitted curve in either direction with a large enough effect, not every such curve was filed as active); conditions: Jurkat NFAT-bla M1, carbachol, beta-lactamase ratio, 5 h; at 7.69 µM (top of the series) unless noted
Outline: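 Jurkat cells carrying an NFAT-driven β-lactamase reporter and co-transfected muscarinic M1 receptor were treated with compound plus carbachol (1 uM final, an EC50 level) for 5 h at 37 °C. CCF4 loading followed for 1 h at RT; 460/530 nm ratio gave %activity.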

[18] = molecular target: Dual specificity protein kinase CLK4 (Homo sapiens) (UniProt Q9HAZ1); test: qHTS Assay for Inhibitors of CDC-like Kinase 4 (ADP-FP Assay) (AID 1795); conditions: Transcreener ADP fluorescence polarization; series mostly up to 50 µM;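 further: recombinant human CLK4 phosphorylating RS repeat peptide at 1 µM ATP; on the % scale 0 is the no-effect control and ±100 the full control effect; nearly all actives have a fitted effect of over 60% in size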
Outline: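 Kinase activity was measured as ADP production using Transcreener orange tracer (4 nM) and ADP antibody (1 ug/mL) fluorescence polarization, with ADP calculated from a calibration curve. The 1 h reaction contained 6.25 nM Clk4, 1 uM ATP and 100 uM RS peptide at pH 7.5 with Mg2+.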

[19] = qHTS Assay for Identification of Small Molecule Agonists for Hypoxia Response Element Signaling Pathway (AID 914; active means well fitted activation curve with a large enough effect in the signal ratio, with a control signal flat, not every such curve was filed as active; the % refers to the signal ratio; further: potency means the concentration at half of the fitted maximal effect); conditions: ME-180 HRE-bla reporter, beta-lactamase ratio, CoCl2, 17 h; activation: hits give high values
Outline: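 ME-180 cells carrying an HRE-driven beta-lactamase reporter were treated with compounds in a titration series plus an EC50 level of CoCl2 for 17 h at 37 degrees Celsius; CCF4 readout as the 460nm/530nm ratio gave AC50 values.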

Cytochrome P450 1A2 (Homo sapiens), sequence (P05177 whole entry, looked up): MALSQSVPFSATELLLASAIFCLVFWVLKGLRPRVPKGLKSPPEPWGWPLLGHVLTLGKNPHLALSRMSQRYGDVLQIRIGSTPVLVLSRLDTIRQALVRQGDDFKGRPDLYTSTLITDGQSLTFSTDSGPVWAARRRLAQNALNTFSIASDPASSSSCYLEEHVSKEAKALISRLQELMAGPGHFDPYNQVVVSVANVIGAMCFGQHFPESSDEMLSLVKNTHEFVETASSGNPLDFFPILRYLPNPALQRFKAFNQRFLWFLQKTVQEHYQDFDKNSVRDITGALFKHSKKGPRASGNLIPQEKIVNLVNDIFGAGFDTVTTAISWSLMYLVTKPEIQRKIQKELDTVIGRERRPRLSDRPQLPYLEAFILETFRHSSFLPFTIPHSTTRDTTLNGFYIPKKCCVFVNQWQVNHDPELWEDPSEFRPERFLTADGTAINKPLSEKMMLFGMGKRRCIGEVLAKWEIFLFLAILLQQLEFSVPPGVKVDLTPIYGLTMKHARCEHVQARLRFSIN
3',5'-cyclic-AMP phosphodiesterase 4B (Homo sapiens), sequence (Q07343 whole entry, looked up): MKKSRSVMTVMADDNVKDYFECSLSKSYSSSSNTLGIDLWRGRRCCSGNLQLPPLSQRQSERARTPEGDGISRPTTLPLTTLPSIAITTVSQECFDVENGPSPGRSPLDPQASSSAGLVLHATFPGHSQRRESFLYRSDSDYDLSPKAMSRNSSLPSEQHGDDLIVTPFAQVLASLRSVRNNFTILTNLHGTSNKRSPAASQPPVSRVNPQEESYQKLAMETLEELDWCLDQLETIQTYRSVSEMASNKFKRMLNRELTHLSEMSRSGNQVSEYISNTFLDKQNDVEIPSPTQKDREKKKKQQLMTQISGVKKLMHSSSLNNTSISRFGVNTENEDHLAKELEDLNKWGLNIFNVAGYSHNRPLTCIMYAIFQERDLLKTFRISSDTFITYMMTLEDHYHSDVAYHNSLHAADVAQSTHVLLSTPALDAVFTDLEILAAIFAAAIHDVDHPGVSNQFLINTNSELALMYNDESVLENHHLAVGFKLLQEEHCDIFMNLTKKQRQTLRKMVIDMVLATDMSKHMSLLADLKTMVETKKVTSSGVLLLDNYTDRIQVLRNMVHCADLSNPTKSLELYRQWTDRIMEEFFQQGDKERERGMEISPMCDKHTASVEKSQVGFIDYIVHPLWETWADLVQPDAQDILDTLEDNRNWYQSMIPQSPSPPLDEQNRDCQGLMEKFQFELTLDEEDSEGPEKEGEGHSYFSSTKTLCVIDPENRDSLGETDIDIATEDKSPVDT
Dual specificity protein kinase CLK4 (Homo sapiens), sequence (Q9HAZ1 whole entry, looked up): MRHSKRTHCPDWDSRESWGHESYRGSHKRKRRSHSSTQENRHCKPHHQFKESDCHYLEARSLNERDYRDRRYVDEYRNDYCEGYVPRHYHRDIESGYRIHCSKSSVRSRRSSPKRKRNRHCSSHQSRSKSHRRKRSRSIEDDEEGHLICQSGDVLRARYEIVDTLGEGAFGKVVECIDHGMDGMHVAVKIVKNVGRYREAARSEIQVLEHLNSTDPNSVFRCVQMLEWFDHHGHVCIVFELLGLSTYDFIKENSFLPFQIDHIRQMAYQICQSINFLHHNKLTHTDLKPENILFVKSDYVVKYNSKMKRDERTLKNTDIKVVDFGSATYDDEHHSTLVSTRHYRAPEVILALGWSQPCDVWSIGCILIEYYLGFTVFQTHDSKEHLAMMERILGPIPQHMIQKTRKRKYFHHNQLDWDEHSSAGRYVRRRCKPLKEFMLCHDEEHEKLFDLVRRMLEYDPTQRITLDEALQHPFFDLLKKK
Lysosomal acid glucosylceramidase (Homo sapiens), sequence (P04062 whole entry, looked up): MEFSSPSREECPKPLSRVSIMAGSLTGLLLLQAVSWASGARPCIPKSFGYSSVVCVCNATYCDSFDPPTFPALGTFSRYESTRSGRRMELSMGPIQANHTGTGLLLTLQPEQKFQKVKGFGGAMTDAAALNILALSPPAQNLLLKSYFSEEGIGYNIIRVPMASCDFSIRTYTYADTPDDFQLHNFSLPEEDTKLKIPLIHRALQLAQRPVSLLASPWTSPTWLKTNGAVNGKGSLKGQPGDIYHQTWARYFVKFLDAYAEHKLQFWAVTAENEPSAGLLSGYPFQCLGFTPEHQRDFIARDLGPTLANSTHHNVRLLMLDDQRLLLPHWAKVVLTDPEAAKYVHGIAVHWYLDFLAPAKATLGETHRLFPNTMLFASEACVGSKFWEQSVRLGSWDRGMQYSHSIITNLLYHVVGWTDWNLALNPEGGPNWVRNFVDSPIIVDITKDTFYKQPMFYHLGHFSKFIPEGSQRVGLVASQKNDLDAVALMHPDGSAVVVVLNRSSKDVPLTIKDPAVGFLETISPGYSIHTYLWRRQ
Cytochrome P450 3A4 (Homo sapiens), sequence (P08684 whole entry, looked up): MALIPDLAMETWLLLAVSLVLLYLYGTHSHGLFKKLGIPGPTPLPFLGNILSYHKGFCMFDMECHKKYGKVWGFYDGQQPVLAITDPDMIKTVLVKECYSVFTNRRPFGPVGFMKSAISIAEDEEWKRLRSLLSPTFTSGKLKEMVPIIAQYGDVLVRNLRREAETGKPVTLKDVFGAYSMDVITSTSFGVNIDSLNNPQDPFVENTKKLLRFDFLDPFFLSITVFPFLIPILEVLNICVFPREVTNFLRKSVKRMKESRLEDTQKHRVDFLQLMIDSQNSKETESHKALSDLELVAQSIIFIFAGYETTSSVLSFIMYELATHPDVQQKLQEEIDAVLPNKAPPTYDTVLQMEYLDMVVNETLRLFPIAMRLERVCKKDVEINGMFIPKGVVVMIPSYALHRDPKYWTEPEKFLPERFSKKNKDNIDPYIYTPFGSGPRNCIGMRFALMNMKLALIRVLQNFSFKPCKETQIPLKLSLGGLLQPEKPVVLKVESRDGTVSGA
Glucocorticoid receptor (Homo sapiens), sequence (P04150 whole entry, looked up, the tested form may be a part): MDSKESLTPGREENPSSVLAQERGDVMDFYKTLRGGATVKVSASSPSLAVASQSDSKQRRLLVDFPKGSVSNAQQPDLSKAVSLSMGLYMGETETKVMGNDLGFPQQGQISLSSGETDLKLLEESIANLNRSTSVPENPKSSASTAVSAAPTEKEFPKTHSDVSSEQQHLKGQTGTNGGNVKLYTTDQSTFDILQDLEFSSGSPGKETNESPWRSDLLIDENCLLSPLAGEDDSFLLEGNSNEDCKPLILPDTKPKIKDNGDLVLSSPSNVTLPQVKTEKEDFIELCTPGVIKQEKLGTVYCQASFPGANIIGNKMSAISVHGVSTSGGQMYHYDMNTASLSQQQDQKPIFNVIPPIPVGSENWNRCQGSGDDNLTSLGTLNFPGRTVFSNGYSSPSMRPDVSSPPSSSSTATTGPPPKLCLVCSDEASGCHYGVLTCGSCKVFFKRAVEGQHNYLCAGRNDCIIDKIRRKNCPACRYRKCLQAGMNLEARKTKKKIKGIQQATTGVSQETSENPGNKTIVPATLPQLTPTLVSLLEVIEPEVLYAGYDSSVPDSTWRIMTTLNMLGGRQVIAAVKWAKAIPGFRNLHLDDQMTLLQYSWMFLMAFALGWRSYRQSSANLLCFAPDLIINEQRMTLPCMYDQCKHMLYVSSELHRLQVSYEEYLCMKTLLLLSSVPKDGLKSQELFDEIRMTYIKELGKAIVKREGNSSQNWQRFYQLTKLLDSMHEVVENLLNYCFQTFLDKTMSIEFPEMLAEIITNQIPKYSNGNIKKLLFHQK
Ubiquitin carboxyl-terminal hydrolase 1 (Homo sapiens), sequence (O94782 whole entry, looked up): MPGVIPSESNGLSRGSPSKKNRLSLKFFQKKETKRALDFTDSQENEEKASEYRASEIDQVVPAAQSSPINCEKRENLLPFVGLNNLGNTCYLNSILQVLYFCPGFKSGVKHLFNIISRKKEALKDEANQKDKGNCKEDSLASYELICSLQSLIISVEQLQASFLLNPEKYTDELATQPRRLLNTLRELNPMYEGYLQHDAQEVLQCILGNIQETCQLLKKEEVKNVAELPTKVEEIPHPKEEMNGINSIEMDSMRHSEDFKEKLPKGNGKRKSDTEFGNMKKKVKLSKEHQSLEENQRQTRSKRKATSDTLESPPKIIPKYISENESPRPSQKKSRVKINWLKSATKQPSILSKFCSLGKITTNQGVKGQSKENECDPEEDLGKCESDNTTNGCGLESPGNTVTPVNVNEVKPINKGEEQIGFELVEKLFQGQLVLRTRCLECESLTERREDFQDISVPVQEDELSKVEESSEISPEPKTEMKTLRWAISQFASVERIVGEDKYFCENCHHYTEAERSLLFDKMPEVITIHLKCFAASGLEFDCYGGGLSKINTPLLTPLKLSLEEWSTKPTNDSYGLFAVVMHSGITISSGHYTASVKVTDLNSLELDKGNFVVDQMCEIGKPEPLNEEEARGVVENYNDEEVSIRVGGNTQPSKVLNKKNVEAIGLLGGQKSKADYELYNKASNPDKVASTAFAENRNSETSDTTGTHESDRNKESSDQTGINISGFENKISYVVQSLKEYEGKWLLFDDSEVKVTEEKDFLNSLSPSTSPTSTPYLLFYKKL
Cytochrome P450 2D6 (Homo sapiens), sequence (P10635 whole entry, looked up): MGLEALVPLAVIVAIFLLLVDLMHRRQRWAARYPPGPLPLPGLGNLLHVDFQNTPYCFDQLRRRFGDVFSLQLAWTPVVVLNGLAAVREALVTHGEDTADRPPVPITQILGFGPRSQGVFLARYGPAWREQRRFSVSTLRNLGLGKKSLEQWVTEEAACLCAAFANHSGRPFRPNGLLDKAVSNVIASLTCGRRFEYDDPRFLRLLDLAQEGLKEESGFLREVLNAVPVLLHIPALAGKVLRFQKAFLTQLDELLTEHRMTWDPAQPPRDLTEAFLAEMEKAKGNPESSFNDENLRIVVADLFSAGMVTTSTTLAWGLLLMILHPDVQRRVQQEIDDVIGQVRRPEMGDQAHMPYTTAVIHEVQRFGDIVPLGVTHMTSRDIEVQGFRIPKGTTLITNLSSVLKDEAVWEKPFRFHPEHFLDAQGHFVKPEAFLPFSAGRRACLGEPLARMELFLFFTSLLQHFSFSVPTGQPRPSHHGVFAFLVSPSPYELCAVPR

CN(C)c1ccc(-c2nc(-n3ccnc3)c3ccccc3n2)cc1
inactive: activity, negative = inhibition [3] -23.3% | Potency [4] > 46 µM | Potency [5] > 46 µM | Potency [6] | Potency [7] | Potency [9] | Potency [14] | outcome [15]
active: Potency [1] 8.28 µM | Potency [2] 0.316 µM | Potency [8] 0.631 µM | Potency [10] 7.94 µM | Potency [11] 2.51 µM | Potency [12] 7.94 µM | Potency [13] 11.2 µM

N#CCCn1c(=O)c(-c2cc(F)cc(F)c2)nc2cnc(N3CCOCC3)nc21
inactive: Potency [1] > 11.4 µM | activity change, negative = inhibition [16] 2.2% | activity change, negative = inhibition [17] 20.1% | activity, negative = inhibition [3] 12.6% | Potency [4] > 9.22 µM | Potency [5] > 46 µM | Potency [6] | Potency [7] | Potency [9] | Potency [12] | Potency [18] | Potency [14] | outcome [15]
active: Potency [2] 3.16 µM

COc1ccc2[nH]cc(CCNc3ccnc(-c4ccccc4Cl)n3)c2c1
active: Potency [2] 0.398 µM | Potency [12] 22.4 µM | Potency [13] 22.4 µM
inactive: activity change, negative = inhibition [16] -9.46% | activity change, negative = inhibition [17] 5.21% | activity, negative = inhibition [3] -20.6% | Potency [5] > 46 µM | Potency [7] | Potency [9] | Potency [14] | outcome [15]

COCCNc1ncnc2ccc(-c3c(C)noc3C)cc12
active: Potency [19] 1.58 µM | Potency [12] 3.98 µM | Potency [13] 0.708 µM
inactive: Potency [1] > 11.4 µM | Potency [4] > 46 µM | Potency [5] > 46 µM | Potency [6] | Potency [7] | Potency [9] | Potency [14] | outcome [15]

CCNc1ncc2nc(-c3cc(F)cc(F)c3)c(=O)n(C3CC3)c2n1
inactive: activity change, negative = inhibition [16] 29.9% | activity change, negative = inhibition [17] 23.3% | activity, negative = inhibition [3] 28.9% | Potency [4] > 9.22 µM | Potency [6] | Potency [7] | Potency [12] | Potency [13] | Potency [14] | outcome [15]

CCNc1ncc2nc(CCc3ccccc3)c(=O)n(C[C@H]3CCCO3)c2n1
inactive: activity change, negative = inhibition [16] -23.9% | activity change, negative = inhibition [17] -3.48% | activity, negative = inhibition [3] -9.11% | Potency [4] > 9.22 µM | Potency [5] > 46 µM | Potency [6] | Potency [12] | Potency [13] | Potency [14] | outcome [15]
